Our source for the growth values is PubChem BioAssay (NCI).

Holding throughout (assay): NCI-60 one-dose screen, 48 h (100 = growth as untreated, 0 = no growth, -100 = all killed)
What all share (conditions): 10 µM unless noted

Assay [1] relates to NCI-H23 lung.
Assay [2] deals with NCI-H226 lung.
Assay [3] deals with NCI-H322M lung.
Assay [4] relates to HOP-62 NSCLC.
Assay [5] has as its system NCI-H460 lung.
For assay [6], the system named is HOP-92 NSCLC.
Assay [7] deals with NCI-H522 lung.
For assay [8], the system named is A549/ATCC NSCLC.
The test system of assay [9] is 786-0 renal.
In assay [10] the test system is COLO 205 colon.

Compounds without any hit were thinned out: in the full panel of roughly 83,000, 20% have a hit.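 The endpoint reported here, percent growth, reads 100 for growth as untreated, 0 for no net growth and -100 for all cells dead.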 Values without a mark were called inactive. Activity calls are given as the source filed them. Rule for the calls: active = growth percent below 10; inactive = the rest.

`CCCCCCCCCCCCC[C@H](O)C[C@H](O)[C@H](C)N`: the growth in assay [1] is 99.2% [1.25 µM]; in assay [2], 126% [1.25 µM]; in assay [3] it was 102% [1.25 µM]; in assay [4], 116% [1.25 µM]; in [5], 103% [1.25 µM]; in [6], 56.7% [1.25 µM]. In addition, the growth in assay [7] was 119% [1.25 µM]; in assay [8], 89.3% [1.25 µM]; in assay [9], 85.9% [1.25 µM]; in assay [10] it was 92.2% [1.25 µM].

Consider `O=C(NNC(=S)Nc1ccccc1)c1ccncc1`, for which the growth in assay [1] is 102%; in assay [2] it was 105%; in [3] it was 108%; in [4], 106%; in [5], 118%; in assay [6] it was 90.2%. Besides, the growth in assay [7] was 97.3%; in assay [8], 107%; in assay [9] it was 98.5%; in assay [10], 128%.

Consider `COc1cc(/C=C(/c2ccccc2)[N+](=O)[O-])c(OC)c2c1OCO2`, for which the growth was -34.7% (active) in assay [1]; 24.8% in assay [2]; 3.33% (active) in [3]; -19.6% (active) in [4]; -16.1% (active) in [5]; -49.2% (active) in assay [6]. Besides, the growth in assay [7] was -62.8% (active); in assay [8], 5.75% (active); in assay [9], -98% (active); in assay [10], -53.1% (active).

With `COc1cc(-c2[nH]ncc2Nc2ccc(Cl)cc2)cc(OC)c1OC`, the growth was 55.5% in assay [1]; 73.2% in [2]; 64.2% in assay [3]; 50.1% in assay [4]; 73.6% in assay [5]; 60% in assay [6]. For the same compound, the growth in assay [7] is 51.5%; in assay [8], 67.6%; in [9], 64.3%; in assay [10], 107%.

Turning to `Cc1ccccc1SSc1ccccc1C`, the growth in assay [1] was 83.4%; in [2], 95.6%; in assay [3], 98.2%; in [4] it was 96%; in assay [5], 37.4%; in assay [6], 81.2%. The growth was 60.8% in assay [7], 98.8% in assay [8], 105% in assay [9] and 91.4% in assay [10].

With `Cc1ccc(-c2nc([P+](c3ccccc3)(c3ccccc3)c3ccccc3)c(Nc3ccccc3)o2)cc1`, the growth is -6.49% (active) in assay [1]; 20.2% in assay [2]; 4.01% (active) in assay [3]; -16.4% (active) in [4]; -45.3% (active) in assay [5]; -14.4% (active) in assay [6]. Moreover, the growth is -33.5% (active) in assay [7], 4.95% (active) in assay [8], -24.5% (active) in assay [9] and -62.8% (active) in assay [10].

Regarding `COc1cc(/C=C/C(=O)c2ccc(NC(=O)CSc3nnc(-c4cc(-c5ccccc5)nc5ccccc45)n3-c3ccccc3)cc2)cc(OC)c1OC`, the growth is 86.8% in assay [1]; 85.4% in assay [2]; 91.7% in assay [3]; 93.7% in [4]; 90.4% in assay [5]; 88.6% in [6]. The growth in assay [7] was 70.7%; in assay [8], 85.8%; in assay [9], 94.7%; in assay [10], 86.4%.

In the case of `CC(C)(C)c1cc(C(C)(C)c2ccccc2)cc(Cc2cc(C(C)(C)c3ccccc3)cc(C(C)(C)C)c2O)c1O`, the growth in [1] is 108%; in assay [2], 90.9%; in [3], 97.1%; in assay [4], 108%; in [5], 105%; in assay [6], 55.1%. For the same compound, the growth was 79.2% in assay [7], 101% in [8], 103% in assay [9] and 123% in [10].

For the compound `CCCCCCCCn1ccc2cc(NC(=O)CN3CCN(c4nc(C)cc(N5CCCCC5)n4)CC3)ccc21`, the growth was 86% in assay [1]; 86.1% in assay [2]; 101% in assay [3]; 100% in [4]; 93.7% in [5]; 102% in assay [6]. Moreover, the growth was 76.7% in assay [7], 83.4% in [8], 88.4% in [9] and 84.7% in assay [10].

`CC(Sc1ccccc1)C(=O)O` (stereo not given): the growth in [1] is 96%; in assay [2], 99.3%; in [3], 109%; in assay [4], 83.4%; in assay [5], 111%; in assay [6], 97%. Further, the growth in assay [7] is 102%; in assay [8], 99.3%; in [9], 118%; in assay [10] it was 143%.

For `COc1ccc2c(c1)oc1c(C)c3c(c(C)c12)C(=O)N(Nc1ccccc1)C3=O`, the growth in assay [1] was 98.5%; in assay [2], 106%; in [3], 95.5%; in [4] it was 88.9%; in [5], 98.9%; in assay [6] it was 100%. Besides, the growth in assay [7] was 95.7%; in assay [8], 112%; in [9], 92.8%; in assay [10] it was 94%.

As to `Nc1c(C(=O)Nc2ccncc2)sc2nc3c(cc12)CCCCCCCC3`, the growth in assay [1] is -63.2% (active); in assay [2] it was 17.6%; in assay [3], -54.4% (active); in assay [4], -74.2% (active); in assay [5] it was -66.7% (active); in assay [6], -76.2% (active). Also, the growth is -84.9% (active) in assay [7], -62.7% (active) in assay [8], -93.9% (active) in assay [9] and -83.2% (active) in assay [10].
